# A number with no mark means an inactive call. Activity calls are given as the source filed them. Calls follow the shape of the full dose curve.
# Target: Acetylcholinesterase (Homo sapiens) (UniProt P22303)
# Assay: Acetylcholinesterase (AChE) small molecule antagonists: enzyme-based qHTS assay with human liver microsomes (AID 1347399); also: nearly all actives have a fitted effect of over 60% in size
# Conditions: Potency: qHTS inhibition; outcome: qHTS inhibition; series mostly up to 115 µM; activity change, negative = inhibition: at the top concentration
# From the text: National Center for Advancing Translational Sciences [NCATS]
# Division of Preclinical Innovation [DPI]
# U.S. Environmental Protection Agency [EPA]
# National Institutes of Environmental Health Sciences [NIEHS]
# National Toxicology Program [NTP]
# U.S. Food and Drug Administration [FDA]
# Acetylcholinesterase (AChE) is the primary cholinesterase in the body that hydrolyzes a key neurotransmitter, acetylcholine. Inhibition of AChE activity can lead to neurotoxicity. The known inhibitors include organophosphorous pesticides (OP), chemical warfare agents, drugs, and various phytochemicals. Some compounds like OP compounds may need metabolic activation to be active AChE inhibitors. The cytochrome P450 (CYP) superfamily in the human microsomes is responsible for the metabolism of various endogenous and exogenous compounds.
# An enzyme-based assay with the recombinant human AChE, human liver microsomes and Amplite Colormetric acetylcholinesterase assay kit (AAT Bioquest, Sunnyvale, CA) was used to evaluate compounds in the Tox21 10K library that need metabolic activation for AChE inhibition. The assay uses 5, 5-dithiobis-(2-nitrobenzoic acid) (DTNB) to quantify the thiocholine produced from the hydrolysis of acetylthiocholine by AChE.
# Tox21 Assay Protocol Summary:
# For the enzyme-based AChE assay with microsomes addition, a mixture of human AChE (50 mU/mL) and human liver microsomes (0.25 mg/mL, final concentration) in 3 uL/well was dispensed into black, clear-bottom 1536-well plates using a Multidrop Combi dispenser (Thermo Scientific, MA). Then, 23 nL of compound or DMSO (vehicle control) was transferred into the assay plates by a Pintool Station (Wako Automation, CA). Following compound addition, 1 uL of NADPH (0.25 mg/mL, final concentration) was transferred to the assay plate by a Flying Reagent Dispenser (Beckman Coulter, CA). The plates were incubated for 30 min at 37 C and 5% CO2, followed by the addition of 4 uL of colorimetric detection cocktail solution (DTNB, acetylthiocholine) into each well using a Flying Reagent Dispenser (Beckman Coulter, CA) and then 10 min incubation at room temperature.
# % is scaled to controls: 0 for no effect and ±100 for the full control effect.
# Acetylcholinesterase (Homo sapiens), sequence (P22303 whole entry, looked up): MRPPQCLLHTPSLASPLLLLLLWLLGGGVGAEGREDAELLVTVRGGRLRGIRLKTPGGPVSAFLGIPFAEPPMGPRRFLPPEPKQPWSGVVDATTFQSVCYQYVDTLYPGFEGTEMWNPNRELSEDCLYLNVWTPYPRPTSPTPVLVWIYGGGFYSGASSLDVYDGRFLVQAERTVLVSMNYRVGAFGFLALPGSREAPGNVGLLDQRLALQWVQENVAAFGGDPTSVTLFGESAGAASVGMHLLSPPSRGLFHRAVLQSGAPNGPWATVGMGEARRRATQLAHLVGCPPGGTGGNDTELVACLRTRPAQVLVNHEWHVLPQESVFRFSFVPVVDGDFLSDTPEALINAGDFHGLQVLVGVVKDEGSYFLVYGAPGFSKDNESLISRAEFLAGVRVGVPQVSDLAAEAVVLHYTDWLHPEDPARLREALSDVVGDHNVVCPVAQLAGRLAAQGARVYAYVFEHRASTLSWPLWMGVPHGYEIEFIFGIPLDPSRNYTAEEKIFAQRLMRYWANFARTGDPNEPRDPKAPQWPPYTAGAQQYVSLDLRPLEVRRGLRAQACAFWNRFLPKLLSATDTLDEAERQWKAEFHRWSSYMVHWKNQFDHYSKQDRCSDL
SMILES,"activity change, negative = inhibition",Potency
CCCCN(CCCC)C(=S)SSC(=S)N(CCCC)CCCC,-5.66%,–
Cc1cccc(O)c1,–,inactive
C=CC(=O)OCCC#N,4.13%,–
CCC(C)(C)c1cc(O)c(C(C)(C)CC)cc1O,-1.09%,–
Cc1c(Cl)cccc1Cl,-0.928%,–
CCn1nc(C)c2c1C(=O)NCC(c1ccc(O)cc1)=N2,0.291%,–
C1N2CN3CN1CN(C2)C3,–,inactive
CC1CC(O)CC(C)(C)C1 (stereo not given),-0.319%,–
CN1CCC[C@@H]1c1cccnc1,0.232% [at 53 µM],–
Cc1ccc(C)o1,0.334%,–
C1=CCCC1,0.405%,–
CC(=O)N[C@@H](CS)C(=O)O,–,inactive
FC(F)(F)c1ccccc1Cl,-3.53%,–
CNS(=O)(=O)c1cc(C(=O)N2CCC(CCN3C4CCC3CC(n3c(C)nc5ccccc53)C4)(c3cccc(F)c3)CC2)c(Cl)cc1F (stereo not given),-0.146%,–
CCCCCCCCC,–,inactive
CCCOc1ccc2nc(NC(=O)OC)[nH]c2c1,-0.837% [at 53 µM],–
CCN(CCO)CCCC(C)Nc1ccnc2cc(Cl)ccc12 (stereo not given),-0.168% [at 10.5 µM],–
CC(C)COC(=O)c1ccccc1,-0.153%,–
C=C(C)C(=O)OCCCCCCCCCC,-2.72%,–
CC1COc2ccccc2N1C(=O)C(Cl)Cl (stereo not given),–,inactive

SMILES,"activity change, negative = inhibition",Potency
O=c1[nH]c(=O)c2[nH]c(=O)[nH]c2[nH]1,21.5% [at 10.5 µM],–
C[C@@H](NCCCc1cccc(C(F)(F)F)c1)c1cccc2ccccc12,-1% [at 53 µM],–
O=P(c1ccccc1)(c1ccccc1)c1ccccc1,0.0764%,–
COc1ccc(-n2nc(CCC(=O)N(C)O)cc2-c2ccc(Cl)cc2)cc1,-1.17% [at 53 µM],–
Clc1ccc2c(c1)C(N1CCNCC1)=Nc1ccccc1O2,–,inactive
O=C1C(c2[nH]c3ccc(S(=O)(=O)O)cc3c2O)=Nc2ccc(S(=O)(=O)O)cc21,-4.15%,–
COC(=O)[C@H]1[C@H]2C[C@@H]3c4[nH]c5cc(OC)ccc5c4CCN3C[C@H]2C[C@@H](OC(=O)/C=C/c2ccc(O)c(OC)c2)[C@@H]1OC,2.9% [at 53 µM],–
CC(=O)OC/C=C(/C)CCC=C(C)C,-1.08%,–
CC(C)=CC(C)(C)C,0.49%,–
CCOC(=O)C(F)(F)F,0.764%,–
COC=O,0.679% [at 10.5 µM],–
CCCC(=O)O,–,inactive
CCc1ccccc1CC,–,inactive
Oc1ccc(O)cc1,–,inactive
OCCOc1cccc(OCCO)c1,-8.36%,–
CC(CCc1ccccc1)NCC(O)c1ccc(O)c(C(N)=O)c1 (stereo not given),0.809%,–
CC1=C(CC(=O)O)c2cc(F)ccc2/C1=C\c1ccc(S(C)=O)cc1 (stereo not given),–,inactive
N/C(=N\N=C\c1ccc(Cl)cc1)N/N=C/c1ccc(Cl)cc1,1.18% [at 53 µM],–
CCCCOC(=O)COc1ccc(Cl)cc1Cl,–,inactive
Nc1cccc(N)n1,–,inactive

# Reference: PubChem BioAssay (Tox21)
